A short description of assay [1]: BSK_BT_PBMCCytotoxicity: PBMC Cytotoxicity Assessment in the BioMAP Diversity Plus: BT Assay (AID 2284225).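 Note: PBMC viability measured by Alamar Blue dye reduction fluorescence.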 To be noted: primary human B cells with PBMC. In outline: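 PBMC (75,000/well) pretreated with compound 1 h, then activated with SEB and TSST-1 (20 ng/mL each final), incubated 90 h; Alamar Blue added 6 h, fluorescence read at 546/580 nm. Fitted relative to DMSO.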

Read-out in assay [2]: Secreted IgG (sIgG), gene 3500
The experiment in a line: BSK_BT_sIgG: BioMAP Diversity Plus: BT Assay for Secreted IgG (sIgG) Biomarker Activity (AID 2284226). To be noted: primary human B cells with PBMC. In outline: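 Human B cell plus PBMC co-culture; secreted IgG measured by ELISA 24 h after chemical dosing. Response fitted in positive direction relative to DMSO baseline.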

Assay [3] in a line: BSK_BT_Bcell_Proliferation: Viability Assessment in the BioMAP Diversity Plus: BT Assay for B cell Proliferation (AID 2284227). To be noted: primary human B cells with PBMC. In outline: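 Read-out is absorbance at 560 nm from sulforhodamine B staining of total protein, reflecting relative cell numbers in a human B cell and PBMC co-culture after 72 h of chemical exposure. Values were referenced to DMSO.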

Read-out in assay [4]: Tumor necrosis factor (Homo sapiens) (UniProt P01375)
The experiment in a line: BSK_BT_xTNFa: BioMAP Diversity Plus: BT Assay for Tumor necrosis factor alpha (TNF-alpha) Biomarker Activity (AID 2284230). To be noted: primary human B cells with PBMC. In outline:
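Human primary co-culture of B cells and peripheral blood mononuclear cells; TNF-alpha in supernatant, 24 h post-dose, Luminex multiplex; DMSO = baseline.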

Read-out in assay [5]: Vascular cell adhesion molecule 1 (VCAM1), VCAM1 (gene 7412)
The experiment in a line: BSK_MyoF_VCAM1: BioMAP Diversity Plus: MyoF Assay for Vascular cell adhesion molecule 1 (VCAM1) Biomarker Activity (AID 2284231). To be noted: primary human lung fibroblasts. Put shortly:
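MyoF system, lung fibroblasts; 24 h post-dose; VCAM-1 by ELISA; gain-of-signal fit vs DMSO baseline.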

Assay [6] can be described thus: CCTE_Mundy_HCI_Cortical_Synap_Neur_Matur_NeuriteLength: CCTE's Synaptogenesis and Neurite Maturation Assay in rat cortical cells for Neurite Length, Mundy Lab (AID 2284214). In outline:
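Rat primary cortical cultures, AraC added DIV 5, dosed DIV 7 through DIV 12 […]. Fixed, MAP2/synaptophysin immunostained with Hoechst; neurite length by high-content imaging, fitted in positive direction versus DMSO.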

A short description of assay [7]: CCTE_Mundy_HCI_Cortical_Synap_Neur_Matur_NeuriteSpotCountPerNeuron: CCTE's Synaptogenesis and Neurite Maturation Assay in rat cortical cells for Neurite Spot Count per Neuron Count, Mundy Lab (AID 2284215). In outline:
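Read-out: neurite-associated synaptophysin puncta per neuron, imaged by high-content analysis after MAP2, synaptophysin and Hoechst staining. Rat primary cortical cultures, dosed DIV 7 through DIV 12; DMSO served as baseline.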

Assay [8] in a line: TAMU_PeakParms_SingleDonor1434_Chronotropy: Texas A&M University (TAMU) 1.5-hr Human Induced Pluripotent Stem Cell (iPSC)-derived Cardiomyocytes Calcium (Ca+2) Flux Assay for Cardiotoxicity: Chronotropy (changes in peak frequency) (AID 2284217). To be noted: actives raise or lower the signal. In outline: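 iPSC-CMs, donor 1434; 4 conc (0.2–100 uM), 0.5% v/v DMSO, 90 min, 37C/5% CO2; Ca2+ flux fluorescence → peak.freq.avg; peak.freq.avg = 0 dropped; bidirectional fit vs DMSO; EC05 POD.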

Assay [9] can be described thus: CCTE_Mundy_HCI_Cortical_Synap_Neur_Matur_SynapseCount: CCTE's Synaptogenesis and Neurite Maturation Assay in rat cortical cells for Synapse Count, Mundy Lab (AID 2284218). Put shortly:
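Rat primary cortical cultures, AraC at DIV 5, chemical dosing DIV 7 to DIV 12 (288.33 h). Fixed cells stained for MAP2, synaptophysin and Hoechst; synapses per neuron counted by high-content imaging, loss of signal versus DMSO.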

A short description of assay [10]: CCTE_Mundy_HCI_hN2_NOG_NeuriteCount: CCTE's Neurite Outgrowth Assay in human hN2 cells for Neurite Count, Mundy Lab (AID 2284219; active = hit-call score of the fitted dose curve at least 0.9, where 1 is the maximum). Put shortly:
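In this morphology assay, hNP1-derived neurons received test chemical 2 h post-plating and were fixed two days later in warm paraformaldehyde/sucrose containing Hoechst 33342. Neurites, labelled by rabbit anti-βIII-tubulin (1:800) and Alexa Fluor-488 (1:500), were counted automatically.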

The nature of assay [11]: CCTE_Mundy_HCI_hN2_NOG_NeuriteLength: CCTE's Neurite Outgrowth Assay in human hN2 cells for Neurite Length, Mundy Lab (AID 2284220; active = hit-call score of the fitted dose curve at least 0.9, where 1 is the maximum). In outline:
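Read-out is neurite length from high-content imaging of βIII-tubulin/Alexa Fluor-488-labelled neurons, referenced to DMSO controls.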

Assay [12] in a line: CCTE_Mundy_HCI_hN2_NOG_NeuronCount: CCTE's Neurite Outgrowth Assay in human hN2 cells for Neuron Count, Mundy Lab (AID 2284221; active = hit-call score of the fitted dose curve at least 0.9, where 1 is the maximum). Put shortly:
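Read-out is the number of betaIII-tubulin-positive neurons imaged by automated high-content analysis, with DMSO as negative control.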

Assay [13] can be described thus: CCTE_Mundy_HCI_Cortical_Synap_Neur_Matur_NeuriteCount: CCTE's Synaptogenesis and Neurite Maturation Assay in rat cortical cells for Neurite Count, Mundy Lab (AID 2284222). Put shortly:
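Primary rat cortical cells were plated, treated with AraC at DIV 5, then exposed to chemicals from DIV 7 through DIV 12. After fixation and immunostaining for MAP2 and synaptophysin, imaging quantified neurites, with DMSO as the negative control.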

Assay [14] in a line: CCTE_Mundy_HCI_Cortical_Synap_Neur_Matur_CellBodySpotCount: CCTE's Synaptogenesis and Neurite Maturation Assay in rat cortical cells for Cell Body Spot Count, Mundy Lab (AID 2284223). In outline:
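Read-out: cell body-associated synaptophysin puncta per neuron, imaged after MAP2, synaptophysin and Hoechst staining. Rat cortical cells, AraC DIV 5, chemical dosing DIV 7, fixation DIV 12. Activity fitted in positive direction relative to DMSO baseline.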

Assay [15] can be described thus: CCTE_Mundy_HCI_hNP1_Pro_ResponderAvgInten: CCTE's Proliferation Assay in human neuroprogenitor cells, Mundy Lab (AID 2284224; active = hit-call score of the fitted dose curve at least 0.9, where 1 is the maximum;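 note: human neural progenitor cells hNP1 derived from WA09 embryonic stem cells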). In outline:
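Proliferation read as average intensity of BrdU-positive cells, imaged at 26.25 h post-dosing: chemical exposure started after 40–44 h culture, BrdU during final 4 h, paraformaldehyde fixation. Positive-direction fit relative to DMSO.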

A short description of assay [16]: UKN4_HCS_LUHMES_cell_viability: Viability Assessment in the University of Konstanz (UKN) Leist Lab Neurite Outgrowth Assay in human LUHMES cells (UKN4) (AID 2284232). In outline: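 LUHMES precursors differentiated 2 days, replated at 30000 cells/well without cAMP/GDNF, then compound-treated 24 h. Viability from Hoechst H-33342 and calcein-AM live staining (30 min) by high-content fluorescence imaging; bidirectional fit versus DMSO.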

Assay [17] in a line: UKN2_HCS_IMR90_cell_viability: Viability Assessment in the University of Konstanz (UKN) Leist Lab Neural Crest Cell Migration Assay in human induced IMR90 Pluripotent Stem Cells (UKN2) (AID 2284233).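 Note: viability of neural crest cells differentiated from IMR90 iPSC measured by calcein-AM fluorescence imaging; cells exposed to compound for 24 h after a 24 h migration phase.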 In outline:
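Neural crest cells derived from IMR90 iPSC migrate into a stopper-free zone for 24 h in EGF/FGF medium, then are exposed to compound for 24 h. Viability assessed by calcein-AM and Hoechst staining with high-content imaging, fitted bidirectionally versus DMSO.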

The nature of assay [18]: TAMU_HCS_1.5hr_SingleDonor1434_Cytotoxicity: Cytotoxicity Assessment using High-content Screening (HCS) Fluorescent Imaging for the Texas A&M University (TAMU) 1.5-hr Human Induced Pluripotent Stem Cell (iPSC)-derived Cardiotoxicity Assay (AID 2284234; active = hit-call score of the fitted dose curve at least 0.9, where 1 is the maximum). In outline: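 Human iPSC-derived cardiomyocytes dosed at 0.2, 1, 10, 100 uM final (0.5% DMSO) for 90 min at 37 C. Hoechst 33342-stained nuclei counted by 10x high-content imaging; POD is EC10, a 10% drop in total cell count versus DMSO.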

A short description of assay [19]: CCTE_Mundy_HCI_Cortical_NOG_NeuronCount: CCTE's Neurite Outgrowth Assay in rat cortical cells for Neuron Count, Mundy Lab (AID 2284236; active = hit-call score of the fitted dose curve at least 0.9, where 1 is the maximum;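 note: neurons counted by imaging betaIII-tubulin and Hoechst stained cortical cells; cells exposed to compound for about 48 hours before fixation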). In outline: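 Read-out: neuron number by high-content imaging of betaIII-tubulin (Alexa Fluor-488) and Hoechst-labelled rat primary cortical cells.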

Where “and” joins values, the source holds several entries; their conditions need not be identical. Equal entries are not always repeated. Inconclusive results are not listed. More than one record can exist for a structure, and the calls need not agree. Calls of active or inactive are those of the source. Rule for the calls, unless noted: active = hit-call score of the fitted dose curve at least 0.9, where 1 is the maximum; inactive = score below 0.9.

The term AC50 denotes the midpoint of the concentration-response curve, whichever way the signal moves.

Tumor necrosis factor (Homo sapiens), sequence (P01375 whole entry, looked up): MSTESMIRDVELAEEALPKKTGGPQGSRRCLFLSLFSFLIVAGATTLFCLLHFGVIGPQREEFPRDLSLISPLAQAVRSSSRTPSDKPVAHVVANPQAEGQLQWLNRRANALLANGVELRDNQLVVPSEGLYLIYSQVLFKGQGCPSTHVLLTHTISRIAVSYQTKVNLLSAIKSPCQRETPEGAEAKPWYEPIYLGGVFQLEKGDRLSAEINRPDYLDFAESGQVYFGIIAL

As to `COP(=S)(OC)Oc1ccc(S(=O)(=O)N(C)C)cc1`, the outcome in assay [1], in assay [3], in assay [4] and in assay [5] was inactive. Further, the half-maximal activity concentration (AC50) in assay [2] was 9.48 µM (active).

Regarding `CCOP(=S)(OCC)Oc1nc(Cl)c(Cl)cc1Cl`, the AC50 in assay [6] was 31.2 µM (active) and 29 µM (active); in assay [7], 50 µM (active) and 24.7 µM (active); in assay [9], 50 µM (active) and 27.4 µM (active); in assay [10], 29.1 µM (active); in assay [11], 28.4 µM (active); in [12] it was 17.1 µM (active). Moreover, the half-maximal activity concentration (AC50) in assay [13] is 30 µM (active); in [14], 83.2 µM (active); in assay [15] it was 24.3 µM (active) and 73.3 µM (active); in [16] it was 231 µM (active); in [19], 9.92 µM (active) and 75.5 µM (active). Also, the result in [8], in assay [14], in [17] and in assay [18] was inactive.

Consider `CCSC(C)CC1CC(=O)C(C(CC)=NOC/C=C/Cl)=C(O)C1` (stereo not drawn), for which the outcome in assay [1], in assay [2], in assay [3], in assay [4] and in [5] was inactive.

As for `CCCCC(CC)CO[N+](=O)[O-]` (stereo not drawn), the outcome in [1], in assay [2], in assay [3], in assay [4] and in assay [5] was inactive.

Regarding `O=Cc1cccc(Oc2ccccc2)c1`, the outcome in [1], in assay [2], in [3], in assay [4] and in assay [5] was inactive.

As for `COc1cc(OC)nc(NC(=O)NS(=O)(=O)c2ncccc2C(=O)N(C)C)n1`, the result in assay [1], in assay [2], in [3], in assay [4] and in assay [5] was inactive.

For `C=C(C)C(=O)[O][Sn]([CH2]CCC)([CH2]CCC)[CH2]CCC`, the half-maximal activity concentration (AC50) in assay [6] was 161 nM (active); in [7] it was 59.7 nM (active); in assay [9], 67.2 nM (active); in [13], 0.223 µM (active); in assay [14] it was 0.142 µM (active); in [15], 249 nM (active). The half-maximal activity concentration (AC50) in assay [16] is 0.181 µM (active); in assay [17] it was 0.272 µM (active); in assay [19] it was 82.6 nM (active).

For the compound `NC(=S)Nc1ccccc1`, the result in [1], in [2], in assay [3], in assay [4] and in [5] was inactive.

In the case of `O=C1C2(Cl)C3(Cl)C4(Cl)C(Cl)(Cl)C5(Cl)C3(Cl)C1(Cl)C5(Cl)C24Cl` (stereo not drawn), the AC50 in assay [6] was 21500 nM (active); in [7], 20700 nM (active); in assay [9] it was 19300 nM (active); in assay [13] it was 24.1 µM (active); in assay [14] it was 9.8 µM (active); in [15], 21700 nM (active). Besides, the AC50 in assay [16] is 7.53 µM (active); in [17] it was 3.06 µM (active); in assay [19] it was 15000 nM (active).
